For 39 compounds, Potency results are on record in PubChem BioAssay (NCATS).

Inconclusive results are not listed. Entries that show only a call come without a potency. Activity calls are given as the source filed them. Calls follow the shape of the dose curve; as a rule, active = well fitted inhibition curve with a large enough effect; inconclusive = small, poorly fitted or top-dose-only effect; inactive = no such curve, though single readings can be large or run the other way.

In assay [1] the test system is Zika virus NS2B-NS3 protease (unlinked complex). Kind of assay: Primary screen GU Rhodamine qHTS for Zika virus inhibitors: Unlinked NS2B-NS3 protease assay (AID 1347159). Also: nearly all actives have a fitted effect of over 60% in size. Put shortly:
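Enzyme 25 nM in Tris-HCl pH 8.0 + 0.01% Tween 20; compounds up to 114 microM, 15 min RT dark; + Rhod110 substrate 1.5 microM; read t0 and 15 min; delta fluorescence → % inhibition → 4-parameter Hill fit.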

For assay [2], the system named is Zika virus NS2B-NS3 protease (linked construct). Kind of assay: Primary screen NINDS Rhodamine qHTS for Zika virus inhibitors (AID 1347160). Also: nearly all actives have a fitted effect of over 55% in size. Put shortly:
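Enzyme (25 nM, linked NS2B-NS3) was preincubated 15 min with compound in 10 mM Tris-HCl pH 8.0, 0.01% Tween 20. Rhodamine110 substrate (1.5 microM) was then added and fluorescence read at start and after 15 min.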
In general terms: qHTS replaces the single test concentration by a dilution series.

Take `Cc1[nH]c2ccc(F)cc2c1-c1nc2c3cccnc3c3ncccc3c2[nH]1`: the Potency entry in assay [1] and in assay [2] was “inactive” throughout.

Regarding `Cc1c(C(=O)Nc2ccc(N3CCC(N4CCOCC4)CC3)c(C#N)c2)cnn1-c1ccc(Cl)cc1`, the Potency entry in assay [1] and in assay [2] was “inactive” in each case.

As to `CCCN(CCc1ccsc1)C1CCc2c(O)cccc2C1` (stereo not drawn), the Potency entry in assay [1] and in assay [2] was “inactive” in each case.

With `CC1(C)OC[C@H](NC(=O)Nc2ccc(Br)cc2Br)[C@H](c2ccccc2)O1`, the Potency entry in assay [1] and in assay [2] was “inactive” throughout.

For the compound `C=C1C(=O)OC2/C=C(\COC(C)=O)CC/C=C(\C=O)CC(OC(=O)CC(C)C)C12` (stereo not drawn), the Potency result in assay [1] and in assay [2] was “inactive” in each case.

Turning to `CCOC(=O)N1c2ccc(C(F)(F)F)cc2C(N(Cc2cc(C(F)(F)F)cc(C(F)(F)F)c2)C(=O)OC)CC1CC` (stereo not drawn), the Potency entry in assay [1] and in assay [2] was “inactive” throughout.

In the case of `C/C1=C/CCC2=CC(OC2=O)C(C)(C)/C=C/C1=O` (stereo not drawn), the Potency result in assay [1] and in assay [2] was “inactive” in each case.

With `Fc1ccc(N2CCCCC2)c(NC(=S)c2ccncc2)c1`, the Potency result in assay [1] and in assay [2] was “inactive” in each case.

In the case of `CN(C)C(=O)NC1(c2ccccc2)CCN(CCC[C@]2(c3ccc(Cl)c(Cl)c3)CCCN(C(=O)c3ccccc3)C2)CC1`, the Potency entry in assay [1] and in assay [2] was “inactive” each time.

In the case of `OC1CCC(Nc2nc(-c3ccccc3)nc3[nH]ccc23)CC1` (stereo not drawn), the Potency result in assay [1] and in assay [2] was “inactive” in each case.

For `CN1CCN(C2=Nc3ccccc3Nc3ccc(Cl)cc32)CC1`, the Potency entry in assay [1] and in assay [2] was “inactive” each time.

On to `COc1ccccc1N1CCN(CC(C(=O)NC(C)(C)C)c2ccccc2)CC1` (stereo not drawn), for which the Potency entry in assay [1] and in assay [2] was “inactive” in each case.

With `O=C(CN1C2=NCCN2c2ccccc21)c1ccc(-c2ccccc2)cc1`, the Potency result in assay [1] and in assay [2] was “inactive” in each case.

For `O=S(=O)(N[C@H]1CCCC[C@@H]1N1CCOCC1)c1ccc(Cl)cc1`, the Potency entry in assay [1] and in assay [2] was “inactive” each time.

Take `CC(O)C(C)n1ncn(-c2ccc(N3CCN(c4ccc(OCC5COC(Cn6cncn6)(c6ccc(Cl)cc6Cl)O5)cc4)CC3)cc2)c1=O` (stereo not drawn): the Potency entry in assay [1] and in assay [2] was “inactive” each time.

In the case of `C=C1C(=O)O[C@@H]2/C=C(\C)CC/C=C(\C)CC[C@@H]12`, the Potency result in assay [1] and in assay [2] was “inactive” in each case.

As to `COc1cc2nc(C3CC3)nc(N3CCN(c4ccccc4OC)CC3)c2cc1OC`, the Potency result in assay [1] and in assay [2] was “inactive” throughout.

Take `O=C(c1ccccn1)N(Cc1cccs1)C1(C(=O)NC2CCCCC2)CCCCC1`: the Potency result in assay [1] and in assay [2] was “inactive” in each case.

As for `Cn1ncc(Cl)c1-c1cc(C(=O)N[C@H](CN)Cc2cccc(F)c2)sc1Cl`, the Potency entry in assay [1] and in assay [2] was “inactive” in each case.

Regarding `C=C1C(=O)O[C@@H]2/C=C(\CO)CC/C=C(\CO)[C@H](OC(C)=O)C(OC(=O)C(C)CC)C12` (stereo partly drawn), the Potency entry in assay [1] and in assay [2] was “inactive” throughout.

For `COc1cc(/C=N\NC(=O)c2ccc3c(c2)OCO3)ccc1OCc1ccccc1`, the Potency entry in assay [1] and in assay [2] was “inactive” throughout.

Consider `CN1CCN(c2ccc(OC(F)(F)F)c(Nc3ncc4c(n3)-c3c(c(C(N)=O)nn3CCO)CC4)c2)CC1`, for which the Potency result in assay [1] and in assay [2] was “inactive” in each case.

With `Cc1cc2occ(CN(C)CCN(C)Cc3cn(-c4cccc(C(F)(F)F)c4)c4ccccc34)c(=O)c2cc1C`, the Potency entry in assay [1] and in assay [2] was “inactive” throughout.

Consider `CCOc1ccc(-n2c([C@@H](C)N(Cc3cccnc3)C(=O)Cc3ccc(OC(F)(F)F)cc3)nc3ncccc3c2=O)cc1`, for which the Potency entry in assay [1] and in assay [2] was “inactive” throughout.

For `N#Cc1ccc(COC[C@H]2O[C@@H](n3c(NCc4ccc(Cl)c(Cl)c4)nc4c(N)ncnc43)[C@H](O)[C@@H]2O)cc1`, the Potency entry in assay [1] and in assay [2] was “inactive” in each case.

For the compound `OC1C=C2C3CN(Cc4cc5c(cc43)OCO5)C2CC1O` (stereo not drawn), the Potency result in assay [1] and in assay [2] was “inactive” throughout.

As to `Cc1cc2c(F)c(Oc3ncnn4cc(OCC(C)OC(=O)C(C)N)c(C)c34)ccc2[nH]1` (stereo not drawn), the Potency result in assay [1] and in assay [2] was “inactive” in each case.

As to `CN1CCN(C(=O)CN[C@@H]2C[C@H]2c2ccc(OCc3ccccc3)cc2)CC1`, the Potency result in assay [1] and in assay [2] was “inactive” in each case.

`COc1ccc(C#Cc2ccc(C(=O)N3CCC[C@@H](O)C3)c(F)c2)cc1`: the Potency entry in assay [1] and in assay [2] was “inactive” throughout.

Consider `C[C@H]1CC[C@@]2(OC1)O[C@H]1CC3[C@@H]4CC[C@@H]5C[C@@H](O[C@@H]6O[C@H](CO)[C@@H](O[C@@H]7O[C@@H](C)[C@H](O)[C@@H](O)[C@H]7O)[C@H](O)[C@H]6O[C@@H]6O[C@H](CO)[C@@H](O)[C@H](O)[C@H]6O)CC[C@]5(C)C4CC[C@]3(C)[C@H]1[C@@H]2C` (stereo partly drawn), for which the Potency entry in assay [1] and in assay [2] was “inactive” in each case.

Regarding `COc1cc(/C=C2\CCCN([C@@H](C)c3ccc(F)cc3)C2=O)ccc1-n1cnc(C)c1`, the Potency entry in assay [1] and in assay [2] was “inactive” each time.

For the compound `COC1CCN(C(=O)c2cc(Cc3n[nH]c(=O)c4ccccc34)ccc2F)CC1`, the Potency result in assay [1] and in assay [2] was “inactive” each time.

For `CC(=O)Nc1cccc(-c2csc(Nc3cc(C)ccn3)n2)c1`, the Potency result in assay [1] and in assay [2] was “inactive” in each case.

For the compound `COc1cc2c(cc1-c1c(C)noc1C)ncc1[nH]c(=O)n(C(C)c3ccccn3)c12` (stereo not drawn), the Potency result in assay [1] and in assay [2] was “inactive” in each case.

As for `Cc1cc(C(C)Nc2ccccc2C(=O)O)c2nc(N3CCOCC3)cc(=O)n2c1` (stereo not drawn), the Potency entry in assay [1] and in assay [2] was “inactive” throughout.

For `CC(=O)O[C@H]1C[C@H](OC(C)=O)[C@]2(C)[C@H](CC[C@@]34O[C@@H]3C3=C(C)C(=O)O[C@@H]3C[C@H]42)C1(C)C`, the Potency result in assay [1] and in assay [2] was “inactive” each time.

Take `CN1CCN(S(=O)(=O)c2ccc(-c3cnc(N)c(C(=O)Nc4cccnc4)n3)cc2)CC1`: the Potency result in assay [1] and in assay [2] was “inactive” each time.

Take `CCCc1ccc(OCC(=O)N(Cc2nc(-c3cccnc3)no2)C(C)C)cc1`: the Potency entry in assay [1] and in assay [2] was “inactive” each time.

For `CN1CCC(NC(=O)c2cc(-c3c(O)cc(O)cc3Oc3ccc([N+](=O)[O-])cc3)on2)CC1`, the Potency entry in assay [1] and in assay [2] was “inactive” throughout.
